# High-throughput results as filed in PubChem BioAssay.
# MenB inh: Mtb MenB enzyme inhibition; inhibition, % (no concentration beside the values); MenB enzyme assay, absorbance read-out; AID 540299; 100,000 compounds, 0.43% hits; in the data active = inhibition above about 21%, passing the limit was not always enough
# Mtb MbtI inh: inhibitors of Mycobacterium tuberculosis siderophore enzyme MbtI; P9WFX0; purified MbtI enzyme, fluorescence intensity read-out; inhibition, % (test concentration not listed); 100,000 compounds, 0.89% hits; AID 493033; in the data active = inhibition mostly above about 56%, no sharp cut-off; inactive = mostly below about 77%
# Target sequence (P9WFX0 whole entry, looked up): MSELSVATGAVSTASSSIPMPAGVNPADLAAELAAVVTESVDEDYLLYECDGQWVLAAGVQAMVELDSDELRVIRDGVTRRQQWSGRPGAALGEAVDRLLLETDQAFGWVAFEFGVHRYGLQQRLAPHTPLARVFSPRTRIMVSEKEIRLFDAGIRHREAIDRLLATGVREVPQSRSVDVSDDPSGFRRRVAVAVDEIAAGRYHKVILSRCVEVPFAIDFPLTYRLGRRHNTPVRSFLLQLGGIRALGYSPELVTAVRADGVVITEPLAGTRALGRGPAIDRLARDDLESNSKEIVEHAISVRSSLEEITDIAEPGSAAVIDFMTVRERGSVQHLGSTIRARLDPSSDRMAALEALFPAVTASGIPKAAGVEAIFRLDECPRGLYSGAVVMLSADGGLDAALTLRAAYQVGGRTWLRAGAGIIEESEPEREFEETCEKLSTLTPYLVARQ
# PV pol inh: inhibitors of poliovirus RNA polymerase binding and polymerization; P03300; 150,000 compounds, 0.66% hits; % elongation, % (compound at 16.7 µg/mL); poliovirus polymerase elongation, fluorescence polarization; stronger effect = lower value; in the data active = % elongation below about 90%
# The depositor's hits bear a star; · = no result shown. Rows were chosen to be rich in hits. Some 1.5% of all compounds tested hit in one or more screens of this group.
SMILES,MenB inh,Mtb MbtI inh,PV pol inh
CCN1CCC2(CC1)N=C(c1ccccc1)C(=S)N2,-23.3,77.4*,104.0
CN(C)CCCNCc1cccn1C,4.2,-0.1,85.0*
CC(=O)Nc1ccc(/C=N/NC(=O)c2ccccc2-n2cccc2)cc1,-5.6,15.9,99.0
N=C1C(c2nc3ccccc3s2)=C(O)CN1N1C(=O)c2ccccc2C1=O,-0.2,54.0,89.0*
CCCCC1(C)N2CC3(C)CN1CC(C)(C2)C3=O (stereo unspecified),-16.6,-2.8,104.0
O=C(COC(=O)c1ccco1)NCC1CCCO1 (stereo unspecified),35.4*,-3.4,99.0
COc1ccccc1CC(=O)Nc1cccc(NC(C)=O)c1,-1.4,·,99.0
CCn1c(=O)cc(SCC(=O)NC2CCCc3ccccc32)c2ccccc21 (stereo unspecified),-17.1,1.4,104.0
Cn1nc(C(=O)NCCN2CCC(Cc3ccccc3)CC2)c2c1-c1ccccc1OC2,-6.2,-5.2,102.0
COc1ccc(C2=C(N)C(=O)NC2=O)cc1OC,-104.6,·,105.0
Cc1cc(C(=O)O)c2cc(O)ccc2n1,8.6,·,99.0
CC1CCN(C(=S)Nc2ccccc2)CC1,-13.6,-3.9,101.0
Cc1sc(N)nc1-c1cccs1,16.8,59.0,99.0
CCOc1ccc(NC(=O)c2c(NC(=O)c3ccncc3)sc3c2CCC(C(C)(C)C)C3)cc1 (stereo unspecified),·,·,83.0*
Cc1nnc(SCC(=O)N2N=C3/C(=C/c4ccco4)CCCC3C2c2ccco2)n1-c1ccccc1 (stereo unspecified),-28.5,0.7,101.0
COC(=O)c1cc(-c2ccccc2)sc1NC(=O)C1CCCO1 (stereo unspecified),-32.8,·,85.0*
CNC(=O)CN1C(=O)c2cccc3cccc1c23,-41.3,22.8,101.0
CC(C)(C)C1CCc2onc(C(=O)Nc3sc4c(c3C(N)=O)CCCC4)c2C1 (stereo unspecified),·,·,79.0*
CC1CCCC(C)N1C(=O)CSCc1ccco1 (stereo unspecified),·,-9.7,103.0
CCC(=O)c1ccc(OCC(=O)OC(C)C(=O)Nc2ccc3c(c2)OCO3)cc1 (stereo unspecified),-19.1,-4.8,101.0
CCOC(=O)c1ccc(NC(=O)C(C)Sc2nc(O)c(NC(C)=O)c(=O)[nH]2)cc1 (stereo unspecified),-17.4,2.2,99.0
C=CCOC(=O)c1sc(N2CCCC2=O)c(C(=O)OCC)c1C,2.9,7.9,102.0
Nc1ccc2c(c1)nc(-c1ccccc1)c1cc(N)ccc12,-41.8,·,112.0
O=S(=O)(c1ccc2oc(=S)n(CN3CCOCC3)c2c1)N1CCOCC1,-1.7,77.5,62.0*
CCc1ccc(S(=O)(=O)c2nnn3c2nc(NCc2cccc(OC)c2)c2cc(Cl)ccc23)cc1,·,·,89.0*
SMILES,MenB inh,Mtb MbtI inh,PV pol inh
CSCCC1C2=C(CC(C)(C)CC2=O)Nc2c1c(C)nn2-c1nc2ccccc2s1 (stereo unspecified),-15.3,69.0,91.0
COC(=O)C1(c2ccccc2)NC(c2ccccc2C)C2C(=O)N(C)C(=O)C21 (stereo unspecified),-54.1,-8.2,102.0
Cc1ccc(S(=O)(=O)N(C)C)cc1,·,-3.5,101.0
Nc1sc2c(c1C(=O)Nc1cccc(Cl)c1)CCCCC2,-14.3,·,104.0
Cc1ccc(C2=C/C(=C3\OC(=O)c4ccccc43)C(=O)O2)cc1,-15.2,·,109.0
O=C(Nc1sc2c(c1C(=O)Nc1cccc(Cl)c1)CCCC2)c1cccs1,·,·,77.0*
O=C1c2ccc(F)cc2C(=O)N1C1CC1,·,-13.4,·
COc1cc(S(=O)(=O)N2CCOCC2)ccc1NC(=O)COC(C)=O,2.7,-0.1,104.0
Cn1ncc(C(=O)Sc2ccc(Cl)cc2)c1-n1cccc1,3.5,29.6,99.0
Cc1ccc(-c2cn3c4ccccc4nc3n2CCCN2CCCCC2)cc1,-8.6,·,90.0*
O=C(CC(SC1CCCCC1)C(=O)O)c1ccc(Br)cc1 (stereo unspecified),-12.7,·,102.0
CS(=O)(=O)Nc1ccc(C2=NN(C(=O)c3ccccc3)C(c3ccco3)C2)cc1 (stereo unspecified),-11.6,3.3,102.0
COc1ccc(C(=O)NCc2cn3ccc(C)cc3n2)cc1,·,·,107.0
C/C(=N\N=C1/NC(=O)CC(C(N)=O)S1)c1cccs1 (stereo unspecified),-3.4,19.6,100.0
Oc1ccc(C(=S)N2CCN(Cc3ccccc3)CC2)cc1,-14.8,93.9*,98.0
OCC1COc2ccccc2O1 (stereo unspecified),·,-6.1,·
Cc1cc(Cl)ccc1NS(=O)(=O)c1cc2[nH]c(=O)c(=O)[nH]c2cc1C,·,·,103.0
CNC(=O)CSc1nc2cc3c(cc2cc1C)OCCO3,-7.3,-60.6,103.0
c1ccc(C(c2ccccc2)N2CCN(c3ncnc4nc[nH]c34)CC2)cc1,-8.0,-19.6,102.0
Cc1cc(N)cc(C(=O)O)c1O,37.4*,9.7,99.0
CCCNC(=O)N(C)Cc1ccccc1,-2.4,·,106.0
CC(=C1C(=O)c2ccccc2C1=O)N1CCN(c2cccc(Cl)c2)CC1,-36.0,3.0,101.0
COC(=O)c1c(NC(=O)CCCOc2cccc(C)c2)sc2c1CCC2,·,·,101.0
CC(=O)n1c(/C=C2/N=C(c3cccs3)OC2=O)cc2ccccc21,-33.4,-5.3,102.0
Cc1ccc(C(=O)Oc2ccc(/C=N/c3cccs3)cc2)cc1,-9.7,·,104.0
SMILES,MenB inh,Mtb MbtI inh,PV pol inh
Nc1sc(=S)nc2ccccc12,-98.8,51.8*,97.0
Cc1nc(SCC(=O)c2cn(CCC#N)c3ccccc23)n(C2CCCCC2)c1C,-20.9,7.1,105.0
Cn1ccnc1S/C=C/C(=O)c1ccc(Cl)cc1,5.3,59.0*,99.0
COc1ccc([C@H]2NC(=O)C(=C=[N-])C(=O)[C@@H]2[n+]2ccccc2)cc1,-16.0,·,37.0*
Nc1cccc2c1C(=O)N(C(=O)c1cccc(S(=O)(=O)N3CCOCC3)c1)C2=O,-33.1,-12.7,100.0
N#CC(C#N)=Cc1ccc(OC(=O)c2ccccn2)cc1,-163.3,33.5,87.0*
Cc1cc(=O)[nH]c2[nH]n(-c3ccccc3)c(=O)c12,-2.5,·,103.0
COC(=O)C1=NOC2C(=O)N(c3ccccc3)C(=O)C12 (stereo unspecified),·,-2.7,·
Cc1cc(=O)oc2cc3occ(C(C)(C)C)c3cc12,12.6,-17.4,103.0
CN(C)C(=S)SCC(=O)Nc1ccc(C#N)cc1,-14.8,3.5,103.0
CCO/C=C1/C(=O)N(C)C(=O)c2ccccc21,10.2,23.4,17.0
O=Nc1sc2ccc3ccccc3c2c1O,-4.7,68.8*,95.0
Cc1cc(=O)[nH]c(SCC(=O)c2ccc3c(c2)NC(=O)CO3)n1,16.0,28.6,103.0
CSc1nsc(SC)c1NC(=O)Nc1ccccn1,-3.6,·,102.0
Cc1cc(C)c(NC(=O)C(C)n2nnc3sc(-c4ccccc4)cc3c2=O)c(C)c1 (stereo unspecified),·,·,112.0
CC1SC(c2ccccc2)NC1=O (stereo unspecified),-128.4,90.6*,100.0
COc1cc(/C=C2/C(=O)NN(c3ccc(Cl)cc3)C2=O)ccc1OC(=O)c1ccco1,-42.0,98.8*,101.0
O=C(O)CCC(=O)Nc1ccc(C(=O)N2CCCCC2)cc1,-2.3,·,105.0
CCc1nnc(NC(=O)C2CCCCC2)s1,-18.8,99.8*,101.0
